Screening data deposited in PubChem by National Center for Advancing Translational Sciences (NCATS).
Sfp PPTase inh: Sfp phosphopantetheinyl transferase inhibition. Biochemical Sfp PPTase activity, qHTS. Potency, µM, inactives show largest response in the series, negative = inhibition, usual class: inhibitors. 3.5% of 310,000 active;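 note: the enzyme is Sfp with the accession as filed and its product quenches rhodamine fluorescence; potency is the fitted concentration of half-maximal effect; 0% = enzyme reaction without inhibitor and -100% = no enzyme wells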
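Buffer: 50 mM Hepes-Na pH 7.6, 10 mM MgCl2, 0.01% Nonidet P-40, 0.01% BSA. Enzyme 15 nM, pre-exposed to compound 15 min; substrates then added and fluorescence change tracked over 30 min.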
Tau fibril FP: tau fibrillization inhibition (FP); 0.39% of 280,000 active; AID 1468; Potency, µM (top dose mostly 57.7 µM), for the others: top-dose activity, negative = inhibition, usual class: inhibitors; K18 P301L tau heparin fibrillization, Alexa594 FP, 6 h; note: potency is the fitted concentration of half-maximal effect; nearly all actives have a fitted effect of over 55% in size
Target sequence (P10636 561-689 P618L limits assumed): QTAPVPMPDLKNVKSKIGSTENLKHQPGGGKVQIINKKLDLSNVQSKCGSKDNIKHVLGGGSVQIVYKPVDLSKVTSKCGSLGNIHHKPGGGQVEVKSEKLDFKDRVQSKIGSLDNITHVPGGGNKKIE
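Recombinant K18 P301L […], labeled with Alexa 594 at 0.24 uM over 15 uM unlabeled; heparin inducer 20 uM final; 37 C, 6 hr; FP endpoint.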
Coupling enz: counter-screen for Giardia aldolase inhibitors: coupling enzyme system | coupling enzyme system counterscreen, AmpLite Red fluorescence | activity change, negative = inhibition, % at 58.2 µM, hits read low | AID 2472 | 0.67% of 290,000 active; in the data active = activity change below about -30%
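Final compound at 57.5 uM, incubated 10 min at RT with coupling enzyme reagent (glyceraldehyde-3-phosphate), then 20 min with substrate and AmpLite Red detection. Fluorescence read at 525/598 nm; tests interference with the coupling assay, not aldolase inhibition.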
Tau fluor cs: counter-screen for tau fibril formation inhibitors; tau K18 P301L Alexa594 fluorescence, heparin fibrillization; Potency, µM (titrated, usually from 57.7 µM), for inactives: top-dose activity change, negative = decrease; 0.93% of 280,000 active; note: potency is the fitted concentration of half-maximal effect; nearly all actives have a fitted effect of over 55% in size
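Human tau K18 P301L (15 uM unlabeled, 0.24 uM Alexa 594-labeled) in 100 mM sodium acetate pH 7 with 20 uM heparin, 6 hr at 37 C. ThT 30 uM added, 1 hr ambient; Alexa 594 FP and total fluorescence read at 555/632 nm.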
Tau fibril ThT: tau fibrillization inhibition (ThT binding) | recombinant tau K18 P301L (four-repeat tau fragment), heparin-induced fibrillization, ThT fluorescence | Potency, µM (highest dose often 57.4 µM), for inactives: top-dose activity, negative = inhibition, usual class: inhibitors | 2.1% of 270,000 active | AID 1460; note: potency is the fitted concentration of half-maximal effect; nearly all actives have a fitted effect of over 55% in size
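In this qHTS, human K18 P301L tau is incubated with compound and heparin for 6 hr at 37 C, and Thioflavin T fluorescence then reports fibril load.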
* = called active by the depositor; ? = inconclusive; / = not tested or not shown; [ ] = another dose, or the depositor's remark. Hits are enriched below; roughly 5.2% of the tested compounds scored in any of these assays. Unless noted, calls come from the whole dose curve; as a rule, active = well fitted curve in the direction sought with a large enough effect; inconclusive = small, poorly fitted or top-dose-only effect, or another doubt; inactive = no such curve, though single readings can be large; an effect the other way counts as inactive or inconclusive. Unless noted, % is set by controls: 0 for no effect and ±100 for the full control effect.

SMILES	Sfp PPTase inh	Tau fibril FP	Coupling enz	Tau fluor cs	Tau fibril ThT
CCS(=O)(=O)C1=NN2C(=N)/C(=C\c3ccc(OC(=O)c4ccco4)c(Br)c3)C(=O)N=C2S1	-7.1%	/	7.9	/	/
Cc1cc(O)ccc1N=Cc1c(C(F)(F)F)[nH][nH]c1=O	?	31.6µM*	-21.9	?	25.1µM*
Cn1cccc1/C=C1\SC(=S)N(NC(=O)c2ccccc2O)C1=O	?	3.8%	7.5	?	7.94µM*
Cc1cc(C)c(NC(=O)CCC(=O)N2Cc3ccccc3Oc3ncccc32)c(C)c1	/	5.8%	/	-7.7%	-12.0%
Cc1nc2c(c(C)c1CCC(=O)Nc1ccc(F)cc1)c(=O)n(C)c(=O)n2C	/	?	/	-9.6%	-1.5%
CCOc1ccc2nc(N3C(=O)/C(=C/c4ccc(Cl)cc4)NC3=S)sc2c1	1.6%	-7.9%	1.8	?	4.47µM*
Cc1cc(Nc2ccccc2Cl)nc(-c2ccccc2O)n1	5.9%	/	-2.0	/	/
Cc1ccc(CN2CCc3[nH]c(=S)[nH]c(=O)c3C2)cc1	-13.5%	/	/	/	/
CCn1nnc(NC(=S)NC(=O)c2ccc(-c3cccc(Cl)c3)o2)n1	50.1µM*	0.3%	0.8	-26.6%	?
CN(C)c1ccc(NC(=O)c2ccc(COc3cccc(Cl)c3)o2)cc1	?	?	-4.4	?	11.2µM*
COc1ccc(-c2ccc(/C=C3\C(=O)N(c4ccccc4)N=C3c3ccccc3)o2)c([N+](=O)[O-])c1	13.2%	4.6%	0.3	?	?
O=C(O)CCCN1C(=O)/C(=C\c2ccccc2OCc2ccccc2)SC1=S	1.4%	/	8.9	/	/
CCCNC(=O)Cn1nc(-c2ccc(C)c(C)c2)c2cnc3ccc(F)cc3c21	/	-13.5%	/	-27.6%	?
CC(C)(C)c1ccc(C(=O)Nc2cccc([N+](=O)[O-])c2)cc1	-0.3%	?	-12.9	7.94µM*[quencher]	?
O=C(C1COc2ccccc2O1)N(Cc1cccnc1)c1nc2ccc(F)cc2s1 (stereo not drawn)	/	-7.7%	/	-19.8%	-3.3%
CCCCn1c(SCC(=O)NCc2ccccc2)nc2ccc(N3CCOCC3)cc2c1=O	-28.8%	8.2%	-37.5*	-8.9%	-13.5%
CN(C)c1ccc(C(CNC(=O)c2ccc(C#N)cc2)c2c[nH]c3ccccc23)cc1 (stereo not drawn)	16.0%	?	-4.1	14.1µM*[quencher]	?
COc1ccc(OC)c(/C=N/NC(=O)c2cc3c(OC)cccc3[nH]2)c1	-0.6%	3.8%	-1.6	?	/
Cc1cccc2cc(C#N)c(NCc3ccccc3)nc12	?	-7.8%	-44.3*	-8.5%	1.3%
NCCCC[C@H](NC(=O)[C@@H]1CCCN1C(=O)[C@H](CO)NC(=O)[C@H](CC(=O)O)NC(=O)CNC(=O)[C@H](CCCN=C(N)N)NC(=O)CN)C(=O)O	-23.1%	/	0.2	/	/
S=C(NCC1CCCO1)Nc1ccc(Nc2ccccc2)cc1 (stereo not drawn)	18.0%	5.4%	3.5	?	?
Cc1ccc(C2=NNC(=O)C(c3ccc(Cl)cc3)C2)cc1 (stereo not drawn)	-8.7%	5.4%	1.1	-16.1%	-19.5%
O=C(NNc1nc2ccccc2s1)C1CC1	44.7µM*	-0.1%	0.0	-1.0%	-5.1%
O=C1c2cccc3c(Nc4ccccc4Cl)c([N+](=O)[O-])cc(c23)C(=O)N1CCO	-26.2%	17.9%	2.2	?	11.2µM*
CC1=C(C(=O)Nc2ccccc2)C(c2cccnc2)n2nc(SCc3ccccc3Cl)nc2N1 (stereo not drawn)	/	-11.6%	/	-0.2%	6.0%
SMILES	Sfp PPTase inh	Tau fibril FP	Coupling enz	Tau fluor cs	Tau fibril ThT
CCN(Cc1ccccc1)C(=O)c1nc(-c2cccc(F)c2)n2c1CCCCC2	/	2.9%	/	-3.0%	-7.7%
Cn1c(=S)ccc2ccccc21	44.7µM*	-11.5%	-0.8	-7.4%	?
CC(=O)Nc1ccn(C2OC(C(COC(C)=O)NC(=O)C(COCc3ccccc3)NC(=O)OC(C)(C)C)C(OC(C)=O)C2OC(C)=O)c(=O)n1 (stereo not drawn)	-2.3%	/	-0.5	/	/
Nc1nc(SCC(=O)Nc2c(Br)cc([N+](=O)[O-])cc2Br)n[nH]1	9.3%	1.4%	0.4	-3.4%	-9.1%
O=C(N=Nc1ccc(NOC(=O)c2ccccc2Br)cc1)c1ccccc1O	79.4µM*	?	-25.1	?	10µM*
Oc1ccc2ccccc2c1/C=N/c1nc2c(s1)CCCC2	-1.6%	?	-39.9*	?	31.6µM*
CCc1ccccc1NC(=O)Cn1nc2c3cc(F)ccc3n(Cc3cccc(C)c3)cc-2c1=O	/	1.5%	/	-4.0%	?
CS(=O)(=O)N1N=C(c2ccco2)CC1c1ccc(Cl)cc1Cl (stereo not drawn)	39.8µM*	3.5%	0.6	-5.1%	-9.6%
O=C(O[C@@H]1OC2COC(=O)c3cc(O)c(O)c(O)c3-c3c(cc(O)c(O)c3O)C(=O)O[C@@H]([C@H]1O)[C@@H]2O)c1cc(O)c(O)c(O)c1	4.47µM*	?	-17.8	12.6µM*[quencher]	7.94µM*
O=C(Nc1ccc(OCc2cc(=O)n3c4c(sc3n2)CCCC4)cc1)c1cccc(F)c1	/	-9.3%	/	-14.4%	?
COc1ccc(Cl)cc1-n1c(N)c(C(N)=O)sc1=S	15.8µM*	-11.6%	2.0	-5.8%	-3.3%
O=C(Nc1ccccc1C(=O)O)c1ncn[nH]1	44.7µM*	-4.4%	-0.3	4.2%	-2.4%
COc1cc2cc3c(N)c(C(=O)Nc4sc(C)c(C)c4C#N)sc3nc2cc1OC	-20.4%	8.4%	-9.8	-26.9%	5.01µM*
Cc1cccc(N=C2NC(=O)/C(=C/c3cccnc3)S2)c1C	?	-11.8%	-12.7	-13.4%	?
COCCNc1nc(C)nc2c1nc(-c1ccccc1)n2CCN(C)C	25.8%	6.6%	0.2	-1.9%	0.2%
CCN1/C(=C2\C(=O)N(C)C(=S)N2C)C=Cc2cc(C)ccc21	44.7µM*	-9.7%	-6.1	-19.6%	?
O=C(NC(=S)Nc1ccc(N2CCOCC2)cc1)c1ccccc1	-25.9%	5.0%	0.3	?	?
O=C1C(N2CCOCC2)=C(n2nnc3ccccc32)C(=O)c2ccccc21	-24.0%	?	-41.3*	?	12.6µM*
CSc1ccc(CNC(=O)CN2C(=O)C3CCCCN3c3ccc(C(=O)N4CCCC4)cc32)cc1 (stereo not drawn)	/	-2.9%	/	-11.0%	-13.3%
CCOc1ccc(-c2nc(=S)[nH][nH]2)cc1	?	1.1%	8.0	-10.3%	-15.7%
CC(C)(C)NC(=O)CSc1nc2ccccc2n1-c1ccccc1	50.1µM*	-5.3%	1.4	-17.5%	-21.8%
CCN(CC)C(=O)CN1CCN(c2ncccn2)CC1	89.1µM*	2.6%	-7.6	7.5%	2.1%
COc1cccc(CNC(=O)c2cnc(N3CCCC3)nc2C)c1	/	-12.4%	/	-8.2%	-8.8%
COc1cc(/C=C/C(=O)OCC(=O)Nc2cc(S(=O)(=O)N3CCCCC3)ccc2C)ccc1O	15.0%	10.2%	1.1	?	-4.8%
CN(C)CCNC(=O)/C(=C/c1ccc(-c2ccc(Cl)cc2Cl)o1)NC(=O)c1ccccc1	39.8µM*	-10.8%	-2.3	-8.7%	?
FC(F)(F)c1nc(=S)c2ccccc2[nH]1	20µM*	-18.0%	-4.9	-2.1%	?
CCOC(=O)C1=C(C)Nc2nc(=S)[nH]n2C1c1ccc(Cl)cc1 (stereo not drawn)	7.94µM*	-7.3%	1.2	-10.7%	?
